Screening data deposited in PubChem by The Scripps Research Institute Molecular Screening Center.
TTR transcr act: activators of transthyretin transcription | 1.3% of 92,000 active | activation, % at 16.7 µM | SH-SY5Y TTR promoter Gaussia luciferase, luminescence; 100% = recombinant luciferase protein wells;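 active means activation above the mean of all tested compounds plus 3 SD, cut at about 9.5% in these data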;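 further: cells exposed to compounds for one day before reading; 0% = median of all test compound wells on the plate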
HuH7 TTR inh: decreases TTR transcription in HuH7 cells in activator counter-screen; shares compounds with TTR transcr act; HuH7 TTR promoter-Gaussia luciferase reporter, luminescence; inhibition, % at 16.7 µM; 4% of 1,100 active;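 active means average inhibition above the solvent-only control wells' mean plus 3 SD, cut at about 15% in these data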;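 further: 0% = cells with DMSO only and 100% = cells with inhibitor control FD; inhibitors lower well luminescence so higher value means more inhibition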
TTR up confirm: human TTR transcription activation, confirmation; shares compounds with TTR transcr act; activation, % at 16.7 µM; AID 1117280; 1,100 tested, under 10 active; SHSY5Y TTR promoter Gaussia luciferase, luminescence; 100% = purified Lucia enzyme wells, no cells;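 active means mean activation above a set limit taken from the earlier primary screen, cut at about 11% in these data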;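 further: 0% = DMSO-treated cells and 100% = recombinant Lucia luciferase without cells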
* = called active by the depositor. Shown is part of a subset that was picked to be rich in hits.

SMILES	TTR transcr act	others
CC(=O)O[C@H]1[C@H](OC(C)=O)C[C@]2(OC(C)=O)C[C@H]1OC2=O	2.9
COC(=O)[C@]12C[C@H](CC(=O)NCc3cccs3)C(=O)N(Cc3cccc4ccccc34)C1=C[C@H](C(C)(C)C)O[C@@H]2C	-0.4
COc1ccc(-c2cc3ccccc3n2CC(O)Cn2nc(C)cc2C)cc1 (stereo not given)	-0.4
CC(C)(C)CC(=O)NCc1ccc(F)cc1	15.0*	HuH7 TTR inh=-15.5;TTR up confirm=-1.4
COc1ccccc1CNC(=O)N1CCN(S(=O)(=O)c2ccccc2)CC1	-1.0
COC(=O)[C@]12C[C@H](CC(=O)N3CCOCC3)C(=O)N(Cc3ccc(Cl)cc3Cl)C1=C[C@H](C1CCCC1)O[C@@H]2C	-0.6
C[C@@H]1CCCN1c1ccc2c(c1)OCCCN(C1CC1)S2(=O)=O	0.1
CN(C)CCNc1ccc(CO)c2oc3ccc(O)cc3c(=O)c12	16.0*	HuH7 TTR inh=-91.9;TTR up confirm=12.8*
O=c1[nH]nc(Cc2ccc(Cl)cc2Cl)c2ccccc12	-2.4
CC(C)[C@@H](C)/C=C/[C@@H](C)[C@H]1CC[C@@H]2[C@]1(C)CCC1[C@]23C=C[C@]2(C[C@@H](O)CC[C@]12C)N(c1ccc(Br)cn1)O3 (stereo not given in full)	0.1
FC(F)(F)c1cccc(N2CCN(C(=S)Nc3nccc4ccccc34)CC2)c1	3.6
O=C(NC1CCCCC1)C12CC3CC(C1)CC(n1cncn1)(C3)C2	13.1*	HuH7 TTR inh=-4.7;TTR up confirm=-0.2
O=C1OCc2ccc(NC(=O)c3c(F)cccc3Cl)cc21	-0.2
CCOc1cc2c(C)cc(=O)oc2cc1Cl	-0.3
Cc1ccc(C(=O)CC2SC(N)=NC2=O)cc1 (stereo not given)	20.3*	HuH7 TTR inh=-6.8;TTR up confirm=2.5
Cc1cc(NC(=O)C23CC4CC(C2)CC(n2cnc([N+](=O)[O-])n2)(C4)C3)no1	-2.7
CC[C@]12c3[nH]c4cc(-c5ccco5)ccc4c3CCN1C(=O)[C@@H](CC(=O)NCc1ccc(OC)c(OC)c1)C[C@@H]2C(=O)N1CCN(C(=O)C2CC2)CC1	10.4*	HuH7 TTR inh=0.9;TTR up confirm=-0.3
O=C(NC1CCCCCC1)c1cccc(S(=O)(=O)N2CCOCC2)c1	3.3
CN(C)CCCNC(=O)c1cc2sc3ccccc3c2s1	1.5
CC1CCC2(CC1)CCC2NCc1ccc(Br)cc1 (stereo not given)	1.6
CCC[C@H]1[C@@H](NC(=O)/C=C/c2ccccc2)CC[C@@]23CCCN2C(=O)CCC[C@@H]13	1.2
CC(C)(C)OC(=O)N[C@H]1C=C[C@@H](CC(=O)OCC(F)(F)F)C1	1.4
COC(=O)[C@]12C[C@H](CC(=O)N3CCSCC3)C(=O)N(Cc3ccc(Cl)cc3Cl)C1=C[C@H](C1CCCC1)O[C@@H]2C	-0.9
Nc1[nH]c2cc(C(F)(F)F)ccc2c1C(=O)NCc1ccc(F)cc1	2.1
Cc1ccc(NC(=O)C2CC3CCC2C3)c(C)c1 (stereo not given)	-0.1
SMILES	TTR transcr act	others
CCCC[C@H]1C2CC(OC(=O)Nc3ccc(C(F)(F)F)cc3)C(C2)[C@H]2CCCCN21 (stereo not given in full)	0.8
NC(=O)c1c(N)[nH]c(C(=O)c2ccccc2)c1-c1ccccc1C(F)(F)F	-0.2
COc1ccccc1N1CCN(C(=O)CSc2nc3ccccc3nc2N2CCC(C)CC2)CC1	-0.9
COc1ccc(CN2C(=O)COc3ccccc3C2c2nnnn2C2CCCCC2)cc1 (stereo not given)	0.8
O=C(OCc1cn(Cc2ccccc2)nn1)N1CCCC1	2.8
CCCCCCCCN1C(=O)[C@@H](CC(=O)NCc2ccccc2)C[C@@]2(C(=O)OC)C1=C[C@H](C(C)C)O[C@@H]2C1CC1	3.0
C[C@@H]1CN([C@@H](C)CO)C(=O)CCCn2cc(nn2)CO[C@H]1CN(C)S(=O)(=O)c1cccc(C#N)c1	-1.5
O=C(OCC#CCSc1nnc(-c2cccc3ccccc23)o1)c1ccncc1	-0.6
COC(=O)c1ccc(Cn2ccc3ccc(-c4ccc5ccn(C(=O)c6ccc(C)cc6)c5c4)cc32)cc1	-1.2
COC(=O)c1ccc(Cn2nc(C)cc2C)cc1	2.9
CC(=O)C1CCC2C3CCC4=CC(=O)C=CC4(C)C3CCC12C (stereo not given)	-1.4
O=C(CCCCC(=O)OCC1CCCO1)OCC1CCCO1 (stereo not given)	2.3
C[C@H]1C2CC(OC(=O)Nc3ccccc3C(F)(F)F)C(C2)[C@H]2CCCCN21 (stereo not given in full)	-0.1
Cc1ccc([C@H]2C[C@@H](O)[C@H](n3cc(-c4ccc(F)cc4)nn3)CN2C(=O)c2cccs2)cc1	10.6*	HuH7 TTR inh=14.6*;TTR up confirm=-0.2
COC(=O)[C@]12C[C@H](CC(=O)N3CCOCC3)C(=O)N(Cc3ccc(Cl)cc3Cl)C1=C[C@H](C(C)(C)C)O[C@@H]2C	-0.6
C#CCNC(=O)C[C@H]1C(=O)N(Cc2ccc(OC)cc2)C2=CCCCC[C@@]21C(=O)OC	-0.6
O=C(CCCOc1ccccc1)N1CCN(S(=O)(=O)c2cccs2)CC1	26.9*	HuH7 TTR inh=-10.1;TTR up confirm=3.8
C=CCN(CC=C)C[C@@H]1CSCCS(=O)(=O)N1	0.3
O=C(Nc1cccc(Cl)c1)Nc1ccc2c(c1)C(=O)OC2	2.1
O=C(Cc1ccccc1)NCC(=O)OCC(=O)c1ccc(Cl)c([N+](=O)[O-])c1	46.3*	HuH7 TTR inh=-1.5;TTR up confirm=-0.5
CC(C)(C)C1=Nn2c(nnc2C2CCCCC2)SC1	1.9
OCCNc1c2ccccc2nc2ccccc12	15.6*	HuH7 TTR inh=-48.4;TTR up confirm=15.2*
O=C(Nc1nnc(C2CC2)s1)c1ccc(S(=O)(=O)c2ccccc2)cc1	16.0*	HuH7 TTR inh=6.8;TTR up confirm=-1.4
CCCCCCCCN1C(=O)[C@@H](CC(=O)NCC23CC4CC(CC(C4)C2)C3)C[C@@]2(C(=O)OC)C1=C[C@H](C(C)C)O[C@@H]2C1CC1	1.0
CC(C)c1ccc(NC(=O)OC2CCC23CCC(c2ccccc2)CC3)cc1 (stereo not given)	2.2
SMILES	TTR transcr act	others
Cc1ccccc1Cn1cc(COC(=O)NCCc2c[nH]c3ccccc23)nn1	1.3
COc1nc(Oc2ccc(/C=N/O)cc2)nc(N(C)C)n1	-0.7
O=C(O[C@H]1CC[C@@]23CCCN2C(=O)CCC[C@H]3C1)N1CCOCC1	-0.6
CCCCCCCC(=O)N[C@H]1CC[C@@]23CCCN2C(=O)CCC[C@H]3[C@H]1CCC	0.0
CCCCN1C(=O)N2CCc3ccccc3C2CS1(=O)=O (stereo not given)	-0.7
CN(CCc1ccccc1)C(=O)c1cccc(NC(=O)Cc2cccc(NC(=O)C3CCN(C(=O)c4ccccc4)CC3)c2)c1	9.9*	HuH7 TTR inh=-6.5;TTR up confirm=0.3
CC1(c2nnnn2C2CCCCC2)CSCC(=O)N1CCc1ccc(O)cc1 (stereo not given)	-0.7
CCCCNC(=O)C[C@@H]1C[C@]2(C(=O)OCC)CCC3=C2N(CCC3)C1=O	0.4
CC(=O)C1CCC2C3CCC4CC(=O)CCC4(C)C3C(O)CC12C (stereo not given)	10.0*	HuH7 TTR inh=-1.0;TTR up confirm=-0.6
COc1ccc(NC(=O)CSc2nc3ccccc3c(=O)n2CCCN2CCOCC2)c(OC)c1	1.6
NC(=O)C1CCN(c2nc(-c3ccc4c(c3)CCO4)cs2)CC1	1.5
O=C(NCC(c1ccccc1)c1ccccc1)[C@H](Cc1c[nH]c2ccccc12)NC1(C(=O)NC2CCCCC2)CCCC1	1.0
CC(C)(C)OC(=O)NCCc1ccccc1/C=C/S(=O)(=O)NC1CCCC1	3.4
